Data from PubChem BioAssay AID489012 (National Center for Advancing Translational Sciences (NCATS), 2010).
Results filed as inconclusive are left out. The source made the active and inactive calls. Calls follow the shape of the dose curve; as a rule, active = well fitted activation curve with a large enough effect; inconclusive = small, poorly fitted or top-dose-only effect; inactive = no such curve, though single readings can be large or run the other way.

The molecules below were run against Relaxin receptor 1 (Homo sapiens) (UniProt Q9HBX9) (assay: qHTS Assay for Agonists of the Relaxin Receptor RXFP1: RXFP1 Hit Validation). Conditions: HEK293T-RXFP1 cAMP TR-FRET, 30 min; series mostly up to 115 µM; activation: at the top concentration.
Text: NIH Chemical Genomics Center [NCGC] NIH Molecular Libraries Probe Production Centers Network [MLPCN] MLPCN Grant: R03 MH085705-01A1 Assay Submitter (PI): Alexander Agoulnik NCGC Assay Overview: The relaxin hormone is involved in the variety of biological functions in normal tissues and diseases. The role of relaxin is well-established in female reproduction and parturition, mammary gland and endometrial development, maintenance of myometrial quiescence during pregnancy. Relaxin signaling through its G protein-coupled receptor (GPCR) RXFP1 results in ECM remodeling through regulation of collagen deposition, cell invasiveness, proliferation and overall tissue homeostasis. […] Recombinant human relaxin (rhRlx) is currently being tested in clinical trials as a protective agent in congestive heart failure, in treating severe preeclampsia, and as an anti-fibrotic agent in systemic sclerosis. Upon relaxin binding RXFP1 activation leads to the activation of adenylate cyclase (AC) via Gs. cAMP will activate PKA, which phosphorylates many signaling proteins. Thus, detection of cAMP increase is an easy and reliable indication of relaxin receptor activation. To screen for agonists of the relaxin receptor, a HEK293T cell line stably transfected with RXFP1 was used. RXFP1 activation was assayed by changes in cAMP levels as detected with a time-resolved fluorescence energy transfer (TR-FRET) cAMP detection kit.
NCGC Assay Protocol Summary: This is a cell-based assay for cAMP second messenger response to screen for agonists of the RXFP1 receptor. The assay was conducted in the presence of a PDE4 inhibitor (Ro 20174). The cells were lysed and the cAMP levels were measured with a TR-FRET cAMP kit. Presence of cAMP in the cell lysate disrupts binding between the cryptate-labeled anti-cAMP and d2-labeled cAMP pair, leading to a decrease in the TR-FRET signal. Data were normalized to the controls for basal activity (buffer only) and 100% activity (29 nM porcine relaxin). The EC50 values were determined from concentration-response data modeled with the standard Hill equation 1536-well assay protocol for the HEK293 RXFP1 cAMP assay: (1) Add 3 ul HEK293 RXFP1 cell culture. 2000 cells/well in DMEM/F12, 10% FBS, 1x Pen/Strep (dispensed offline with MultiDrop Combi). (2) Incubate 16-24 hr at 37C, 5% CO2. (3) Add 1 ul 400uM Ro20174 in DPBS, 0.05% BSA, 0.005% Tween 20. (3) Add 23 nl compounds in DMSO solution. Final concentration was 0.5 - 58 uM. (4) Incubate 30 min at 37C, 5% CO2. (5) Add 1 ul cAMP-d2 in lysis buffer (HTRF cAMP HiRange kit, CisBio). (6) Add 1 ul anti-cAMP antibody-cryptate in lysis buffer (HTRF cAMP HiRange kit, CisBio). (7) Incubate 30 min at room temperature. […] Keywords: relaxin, RXFP1, RXFP2, G-protein coupled receptor, cAMP, agonist, high throughput screening, MLSMR, MLSCN, NIH Roadmap, qHTS and NCGC
Also: nearly all actives have a fitted effect of over 65% in size.
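For activation in this document: cAMP rise lowers the TR-FRET signal in lysed cells with PDE4 inhibitor present; 0% = buffer-only basal and 100% = 29 nM porcine relaxin.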
Potency is read from the fitted curve at half-maximal effect.

Relaxin receptor 1 (Homo sapiens), sequence (Q9HBX9 whole entry, looked up): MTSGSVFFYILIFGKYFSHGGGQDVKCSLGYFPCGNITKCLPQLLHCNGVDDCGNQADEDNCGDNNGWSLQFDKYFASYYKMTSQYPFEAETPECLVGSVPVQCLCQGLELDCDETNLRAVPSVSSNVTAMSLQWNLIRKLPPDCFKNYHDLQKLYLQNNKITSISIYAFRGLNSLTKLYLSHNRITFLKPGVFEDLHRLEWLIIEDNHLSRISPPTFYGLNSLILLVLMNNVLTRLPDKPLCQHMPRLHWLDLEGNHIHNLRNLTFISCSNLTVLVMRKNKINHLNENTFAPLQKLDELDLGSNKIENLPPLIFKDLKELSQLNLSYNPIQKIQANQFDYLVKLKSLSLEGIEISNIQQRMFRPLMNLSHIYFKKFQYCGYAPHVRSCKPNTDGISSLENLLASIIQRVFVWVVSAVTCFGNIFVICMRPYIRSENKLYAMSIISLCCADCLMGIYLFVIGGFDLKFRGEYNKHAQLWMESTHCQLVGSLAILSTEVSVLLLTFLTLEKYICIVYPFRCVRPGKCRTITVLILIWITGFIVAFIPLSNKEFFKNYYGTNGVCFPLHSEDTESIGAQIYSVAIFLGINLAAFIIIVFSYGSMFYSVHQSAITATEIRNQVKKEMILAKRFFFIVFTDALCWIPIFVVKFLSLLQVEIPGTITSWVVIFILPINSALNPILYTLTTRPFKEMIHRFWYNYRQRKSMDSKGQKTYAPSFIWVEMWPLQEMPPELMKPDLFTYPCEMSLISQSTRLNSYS

SMILES	activation	Potency
CCn1c(=O)c2cc(C(=O)Nc3cccc(C(C)=O)c3)sc2c2ccccc21	7.81% (inactive)	–
O=c1oc2cc(O)c(Cl)cc2c2ccccc12	–	6.9 µM (active)
COc1ccc(OC)c(CNC(=O)C2CCN(C(=O)N(C)C)CC2)c1	-4.27% (inactive)	–
O=C(CSc1ccc2nnc(-c3ccncc3)n2n1)NCC1CCCO1 (stereo not given)	27% (inactive)	–
COc1ccc(S(=O)(=O)Nc2ccccn2)c(C)c1C	1.99% [at 45 µM] (inactive)	–
CCc1cc2cc3c(cc2nc1SCC(=O)Nc1nccs1)OCO3	–	17.3 µM (active)
O=C(Nc1ccccc1C(=O)N1CCCCC1)c1ccco1	3.58% [at 125 µM] (inactive)	–
Cc1cccc(NC(=O)c2ccccc2NC(=O)C2CCCCC2)c1C	-1.94% [at 125 µM] (inactive)	–
CC(=O)c1sc(NC(=O)C(C)C)nc1C	–	15.4 µM (active)
Cc1ccc(-c2ccc3nnc(SCC(=O)NCC4CCCO4)n3n2)cc1 (stereo not given)	-24.9% (inactive)	–
NCCNC(=O)Cc1ccc(NC(=O)Cc2ccc(Nc3ncnc4c3ncn4[C@@H]3O[C@H](CO)[C@@H](O)[C@H]3O)cc2)cc1	–	1.23 µM (active)
NC(=S)c1cc2ccc(O)cc2oc1=O	–	7.74 µM (active)
Cn1c(N)c(C(=O)CSc2nn(-c3ccc(F)cc3)c(=S)s2)c(=O)n(C)c1=O	–	21.8 µM (active)
CCN(CC)S(=O)(=O)c1cccc(N=Nc2c(O)c3ccccc3oc2=O)c1	–	21.9 µM (active)
Cn1c(N)c(C(=O)CSc2nnc(NC3CCCCC3)s2)c(=O)n(C)c1=O	-27% (inactive)	–
CC(C)n1cnc2c(N(C)c3cccc(Cl)c3)nc(N(CCO)CCO)nc21	-5.98% (inactive)	–
COc1ccc(CCn2c(=N)c(C(=O)NCC3CCCO3)cc3c(=O)n4cccc(C)c4nc32)cc1 (stereo not given)	20.5% (inactive)	–
COCCNC(=O)NC(=O)COC(=O)C12CC3CC(CC(NC(C)=O)(C3)C1)C2	2.8% [at 45 µM] (inactive)	–
Cc1cccc(N2C(=O)C(O)=C(C(=O)c3cccs3)C2c2ccc(C(C)C)cc2)n1 (stereo not given)	22% (inactive)	–
CC(NC(=O)c1ccccc1NC(=O)c1ccco1)C(=O)O (stereo not given)	5.27% [at 125 µM] (inactive)	–

SMILES	activation	Potency
N#Cc1c(N)nc(SCC(=O)C23CC4CC(CC(C4)C2)C3)c(C#N)c1-c1ccc(Cl)cc1	–	9.74 µM (active)
O=C(OCc1nc2ccsc2c(=O)[nH]1)c1cccc(S(=O)(=O)N2CCOCC2)c1	–	34.6 µM (active)
CCN(CC)CCCN1C=C2C(=O)C(C)(OC(=O)C3CCCC3)C(=O)C=C2C=C1c1ccsc1 (stereo not given)	-3.64% (inactive)	–
C=CCSc1nc2c(c(=O)[nH]1)C(C(C)C)C(C#N)=C(N)O2 (stereo not given)	–	27.5 µM (active)
CCC(=O)Nc1ccc(-n2nnnc2SCC(=O)NNC(=O)c2ccco2)cc1	-4.13% (inactive)	–
CCOP1(=O)OCC2OC(n3cnc4c(N)ncnc43)C(O)C2O1 (stereo not given)	–	6.91 µM (active)
CC(C)(C)C(=O)Nc1ccccc1C(=O)NCc1ccco1	7.47% [at 125 µM] (inactive)	–
Cc1cccc(C(=O)Nc2ccccc2C(=O)NCc2ccco2)c1	9.91% [at 125 µM] (inactive)	–
CCOC(=O)/C(C#N)=C/c1c(N2CCN(CC)CC2)nc2c(C)cccn2c1=O	23.8% (inactive)	–
Cc1cc(NC(=O)c2ccccc2F)nc2c1c(=O)oc1ccccc12	–	17.3 µM (active)
CC1(C)Cc2c(sc3ncnc(NN)c23)CO1	25.2% [at 45 µM] (inactive)	–
COc1ccc(Cl)cc1-c1n[nH]c(=S)o1	–	6.15 µM (active)
CCN(c1ccccc1)S(=O)(=O)c1ccc(OC)c(NC(=O)C2CC(=O)N(Cc3ccccc3)C2)c1 (stereo not given)	-5.54% (inactive)	–
CC(=O)Nc1ccc(NC(=O)CSc2ccc3nnc(-c4ccccn4)n3n2)cc1	26.3% [at 45 µM] (inactive)	–
Cc1cccc(-c2nnc(SCC(=O)NC3CC3)n2C)c1	-32% (inactive)	–
COC(=O)c1c(NC(=O)c2cccc(N3C(=O)CCC3=O)c2)sc2c1CCN(C(C)=O)C2	28.6% (inactive)	–
Cc1ccc2[nH]c3c(=S)nc[nH]c3c2c1	–	3.88 µM (active)
O=C(O)c1ccc(N2C(=O)c3cccc4c(C(=O)O)ccc(c34)C2=O)cc1	27.2% [at 45 µM] (inactive)	–
CN(CC(=O)Nc1ccccc1Cl)C(=O)COC(=O)Cc1c(F)cccc1Cl	0.353% [at 45 µM] (inactive)	–
CC(C(=O)Nc1cccnc1)n1cc([N+](=O)[O-])cn1 (stereo not given)	25.3% (inactive)	–
